Screening results from PubChem.
Most compounds without a hit are left out; they make up all but 19% or so of the library.
HT1080-NT tox – kills 2HG-producing HT-1080-NT fibrosarcoma cells; 360,000 compounds, 1.6% hits; Potency, µM (titrated, usually from 46.1 µM), for the others: at the highest dose activity, negative = less viability, actives largely listed as cytotoxic; HT-1080-NT fibrosarcoma viability, CellTiter-Glo ATP luminescence, 48 h;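 also: NT is the 2HG producing partner of a matched IDH1 knockdown line; potency is read from the fitted curve at half-maximal effect; 0% = DMSO-treated cells and -100% = media-only wells without cells; nearly all actives have a fitted effect of over 55% in size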
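Viability by CellTiter-Glo luminescence after 48 h compound exposure at 37C of HT-1080-NT cells (750/well, RPMI, 5% FBS). % activity scaled between DMSO wells and medium-only wells, then curve-fitted and categorized by curve class.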
HT1080 IDH1KD tx – HT-1080 IDH1 knockdown cell toxicity (counter line); HT-1080 IDH1 knockdown viability, ATP luminescence, 48 h; Potency, µM (titrated, usually from 46.1 µM), for the others: top-dose activity, negative = toxicity, most hits filed as cytotoxic; 360,000 compounds, 2% hits;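 also: potency is read from the fitted curve at half-maximal effect; 0% = DMSO wells and -100% = cell-free medium wells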
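Using the IDH1-knockdown HT-1080 line run in the same batch and compound series as the NT line, viability after 48 h at 37 °C was determined by CellTiter-Glo luminescence and expressed as % activity.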
IL-1B inflam inh – inhibitors of inflammasome signaling (IL-1 beta secretion) | THP-1 LPS/ATP IL-1B secretion, AlphaLISA, 16 h; hits give low values | activity change, % at 57.5 µM | 360,000 compounds, 4.7% hits; in the data active = activity change below about -50%; inconclusive = mostly about -30% to -49%
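Secreted IL-1B measured by AlphaLISA bead assay after 16 h compound exposure of THP-1 cells; compounds (final up to 57.5 uM) added 1 h before LPS (250 ng/mL) and ATP (1.25 mM) stimulation; lower signal means less secretion.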
TDP1 cell CPT – DT40-hTDP1 cell growth loss with CPT | chicken DT40 Tdp1-/-;hTDP1 cells + 20 nM CPT, ATP luminescence, 48 h | AID 686979 | Potency, µM (highest dose often 46.2 µM), without a hit: top-dose activity change, negative = growth inhibition, actives largely listed as inhibitors | 420,000 compounds, 12% hits; also: potency is read from the fitted curve at half-maximal effect; nearly all actives have a fitted effect of over 55% in size
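Chicken DT40 Tdp1-/- cells stably complemented with human TDP1 were seeded at 400 cells/well in medium containing 20 nM camptothecin, exposed to pin-transferred compounds, and grown at 37 °C for at least 48 hr. Viability was read as ATP luminescence.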
DT40 TDP1 no CPT – qHTS for Inhibitors of human tyrosyl-DNA phosphodiesterase 1 (TDP1): qHTS in cells in absence of CPT | DT40 Tdp1-/- hTDP1 cells, no CPT, ATP luminescence, 48 h | Potency, µM (top dose mostly 46.2 µM), inactives show at the highest dose activity change, negative = growth inhibition, usual class: inhibitors | 420,000 compounds, 15% hits; also: potency is read from the fitted curve at half-maximal effect; nearly all actives have a fitted effect of over 55% in size
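Stably hTDP1-transfected Tdp1-null chicken DT40 cells were treated with library compounds minus camptothecin and grown for at least 48 hr at 37 °C, after which cellular ATP was quantified by luminescence.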
Starred values were filed as active, the others as inactive; ? = inconclusive; · = no result given; [ ] = dose if it differs, or a comment. Unless noted, calls follow the shape of the dose curve; as a rule, active = well fitted curve in the direction sought with a large enough effect; inconclusive = small, poorly fitted or top-dose-only effect, or another doubt; inactive = no such curve, though single readings can be large; an effect the other way counts as inactive or inconclusive. Unless noted, % is scaled to controls: 0 for no effect and ±100 for the full control effect.

SMILES | HT1080-NT tox | HT1080 IDH1KD tx | IL-1B inflam inh | TDP1 cell CPT | DT40 TDP1 no CPT
Cc1sc2ncnc(N/N=C/c3cccc(O)c3)c2c1C | ? | ? | -19 | 2% | -22%
COc1ccc(C2NC(=O)N(C)C3=C2C(=O)CC(C)(C)C3)cc1OC (stereo not given) | -4% | -7% | 12 | -2% | -22%
CC(C)NC(=O)Cn1ncn2c(cc3cc(F)ccc32)c1=O | · | · | · | 20% | 20%
COc1ccc(CN(C)C(=O)C23CC4CC(CC(Cl)(C4)C2)C3)c(OC)c1OC | 5% | 1% | ? | 23µM* | 21µM*
CCCNC(=O)c1cc(C2CCCN(C(=O)C3CCCCC3)C2)on1 (stereo not given) | 13% | ? | 31 | -18% | -12%
O=C(CSc1nnc(-c2ccc(Br)cc2)o1)N1CCN(C(=O)c2ccco2)CC1 | 3% | 3% | 13 | ? | 18µM*
O=C(OCc1cn([C@H]2CN(C(=O)c3cccs3)[C@@H](c3ccc(Cl)cc3)C[C@@H]2O)nn1)c1ccccc1 | -1% | ? | 45 | 23µM* | ?
COc1ccc(OC)c(NC(=O)C2=C(C)NC(=O)NC2c2cccs2)c1 (stereo not given) | 1% | -3% | -9 | -10% | 2%
COc1cccc(C(=O)Cn2c(N3CCCCC3)nc3c2c(=O)n(C)c(=O)n3C)c1 | -1% | 8% | -8 | ? | 18µM*
CN(CC(=O)Nc1cccc(F)c1)C(=O)c1ccccc1OCC(=O)Nc1cccc(C(F)(F)F)c1 | -7% | -17% | 2 | ? | ?
NC(=O)CC(NC(=O)Cc1ccc(Cl)cc1)c1ccc(NCCN2CCOCC2)c([N+](=O)[O-])c1 (stereo not given) | 1% | -4% | -10 | -11% | 2%
COc1ccc(CC(=O)Nc2c(C(=O)N3CCN(c4ccccc4F)CC3)oc3ccccc23)cc1OC | · | · | · | 10µM* | 13µM*
Cc1cccc(C#CC2=CC(=O)CC(C)(C)C2)c1 | 16% | 0% | · | 16µM* | 10µM*
CCOc1ccccc1NC(=O)CSc1nncc2ccccc12 | -2% | 0% | -84* | 2% | -25%
CCOC(=O)C1CCCN(C(=O)CSc2ccc(Br)cc2)C1 (stereo not given) | 11% | -6% | -8 | 13µM* | 18µM*
CCCCN(CCCC)C(=O)C1CCN(S(=O)(=O)c2cccc3nsnc23)CC1 | · | · | · | 16µM* | 26µM*
CCOC(=O)N1CCC(n2c(SCC(=O)Nc3ccccc3OC)nc3ccccc3c2=O)CC1 | 0% | -15% | -1 | ? | ?
O=C(O)C1OC(Oc2c(-c3ccc(O)c(O)c3)oc3cc(O)cc(O)c3c2=O)C(O)C(O)C1O (stereo not given) | 0% | 6% | 24 | ? | 13µM*
O=C(O)c1ccccc1C(=O)NNC(=O)C(c1ccccc1)c1ccccc1 | 6% | 15% | -19 | -1% | 16%
CCOc1ccc(CNC(=O)CS(=O)(=O)c2cccc3nsnc23)cc1 | · | · | · | -1% | -7%
Cc1ccc(NC(=O)Nc2ccc(F)c(Cl)c2)cc1 | 0% | -4% | -29 | ? | 23µM*
CC1CCCN(C(=O)CSc2c3c(nc4cc(Cl)ccc24)CCCC3)C1 (stereo not given) | · | · | · | 21µM* | 12µM*
O=C(COc1ccccc1)NCCSc1ccccc1 | 7% | 0% | -6 | -3% | -26%
O=C(COC(=O)c1ccc(O)cc1O)Nc1ncc(Cl)cc1Cl | 4% | 10% | 6 | -12% | -13%
CCOC(=O)c1cccc(NC(=O)c2cnn(-c3ccccc3)c2-n2cccc2)c1 | · | · | · | 26µM* | 21µM*
SMILES | HT1080-NT tox | HT1080 IDH1KD tx | IL-1B inflam inh | TDP1 cell CPT | DT40 TDP1 no CPT
CCCCN(C)C/C(O)=C(\C#N)c1nc(-c2ccccc2)cs1 | -6% | -9% | -12 | ? | -15%
Cc1cccc(-n2ncc3c2CCCC3NC(=O)CCc2cccnc2)c1C (stereo not given) | -6% | -7% | 21 | ? | ?
CC(C)(C)c1ccc(OCCC(=O)NCCc2ccc(S(N)(=O)=O)cc2)cc1 | -2% | -4% | 10 | ? | ?
CC1(c2ccc(OC(F)F)cc2)NC(=O)N(CC(=O)Nc2ccc3c(c2)OCO3)C1=O (stereo not given) | ? | ? | 37 | 16µM* | ?
CCN(CC)C(=O)C1CCN(c2cc(C)nc3c(-c4ccc(OC)c(OC)c4)c(C)nn23)CC1 | · | · | · | -26% | ?
Cc1c(C)n(Cc2ccccc2)c2ccc(C(=O)NCc3ccc(OC(C)C)cc3)cc12 | · | · | · | 16µM* | 12µM*
Cc1cccc(OCc2nnc(-c3ccc(F)cc3)o2)c1 | 14% | 7% | -2 | -5% | -2%
CCC(Sc1nc(N)c(NC(=O)c2ccc(OC)c(OC)c2)c(=O)[nH]1)C(=O)OC (stereo not given) | 5% | 5% | 10 | 0% | -6%
CC1(c2ccccc2)NC(=O)N(CC(=O)Nc2ccc3c(c2)OCO3)C1=O (stereo not given) | -1% | -1% | 0 | -13% | -9%
Cc1ccc(Cl)cc1N1CCN(C(=O)c2noc3c2CCCC3)CC1 | · | · | · | 12µM* | ?
COc1ccc(CNC(=O)c2sc(=O)n(Cc3cc(Cl)ccc3OC)c2C)cc1 | -4% | -1% | -19 | ? | 16µM*
Cc1nc2c(=O)n(-c3ccc(F)cc3F)nc(C)c2s1 | -4% | -9% | -6 | 5% | -5%
COc1ccc(CNC(=O)C2CCCN(S(=O)(=O)c3c(C)noc3/C=C/N(C)C)C2)cc1 (stereo not given) | 1% | 11% | 11 | 2% | 1%
COc1cccc(/C=N/Nc2nc(Nc3ccc([N+](=O)[O-])cc3)nc(N3CCCC3)n2)c1O | 9.2µM* | 3.3µM* | 91 | 8.2µM* | 5.8µM*
Cc1cc(N2CCN(c3nc(-c4ccccc4)cs3)CC2)c2ccccc2n1 | 8% | 1% | ? | 23µM* | 21µM*
CC1CCCN(c2ccc(C(=O)Nc3cccnc3)cc2[N+](=O)[O-])C1 (stereo not given) | ? | ? | ? | 16µM* | ?
O=C(Nc1ncccc1Cl)c1cc2ccccc2o1 | 4% | 3% | 21 | 1% | -15%
S=C(NCCc1ccccc1)N1CCN(C2CCCCC2)CC1 | ? | -25% | -5 | ? | ?
